# From PubChem BioAssay AID652126 (The Scripps Research Institute Molecular Screening Center, 2013)
# In all, about 370,000 compounds went through this assay and about 3,700 (1%) were called active. The sample as a whole holds a higher share of actives than the screen did. A number with no mark means an inactive call.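 Rule for the calls: active = activation above the mean over all tested compounds plus 3 SD (cut at about 0.9% in these data); inactive = the rest.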
# Test system: Nuclear hormone receptor DAF-12 (Strongyloides stercoralis)
# Assay: ssDAF-12 driven luciferase reporter activation – cell-based, luminescence, HEK293, GRIP1 co-expression, lit1-tk-luc, primary screen (AID 652126);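 note: 0% = DMSO-only wells and 100% = 3 µM delta7-dafachronic acid wells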
# Conditions: HEK293 ssDAF-12/GRIP1 lit1-tk-luc reporter, at 6.8 µM, active compounds read high, % of 3 µM dafachronic acid response
row,SMILES,activation
1,CCc1ccccc1NC(=O)CSc1nnc(-c2cccs2)o1,-1.52%
2,COC(=O)C[C@@H]1CC[C@@H]2[C@H](COc3ccc(NC(=O)c4cccc(F)c4)cc3C(=O)N2C)O1,-1.32%
3,Cc1cc(OC(=O)c2ccccc2Cl)ccc1N1C(=O)CCC1=O,-1.58%
4,COC1=C[C@H](C(=O)NCCNC(C)=O)[C@H](C)[C@@H](c2ccccc2)CC1=O,-1.26%
5,CCC[C@H]1C(=O)CC[C@@]23CCCN2C(=O)CCC[C@@H]13,-0.75%
6,Oc1cc2c(cc1O)CN(C(=S)NCCc1ccc(Cl)cc1)CCC2,-1.68%
7,CCC(C)[C@@H](C(=O)OC)N(CCc1cn(Cc2ccccc2)nn1)S(=O)(=O)c1ccccc1Br (stereo partly specified),-1.79%
8,Oc1ccc(/C=C/c2c(F)cccc2F)c2cccnc12,-1.91%
9,Cc1ccc(NC(=O)N2CCC(O)(c3cccnc3)CC2)cc1,-1.43%
10,CCCCNC(=O)C[C@@H]1C(=O)N(CCc2ccc(Cl)cc2)C2=CCCC[C@]21C(=O)OCC,-2.02%
11,COc1ccccc1C(=O)N/C(=C/c1ccco1)C(=O)Nc1ccc(C(=O)O)cc1,1.14% (active)
12,CCN(CC)S(=O)(=O)c1ccc(NC(=O)c2cnc(C)cn2)cc1,1.35% (active)
13,N[C@@H](Cc1ccccc1)C(=O)N1CCC[C@@H]1C(=O)N1CCC2CCN(S(=O)(=O)c3ccccc3)CC21 (stereo partly specified),-0.75%
14,CC(C)(C)c1ccc(CSc2nnc(-c3cccs3)o2)cc1,-0.67%
15,COc1ccc(Cl)cc1NC(=O)C(C)N1CCc2ccccc21 (stereo unspecified),-1.48%
16,Cc1ccsc1/C=N/NC(=O)Cc1cc(=O)[nH][nH]1,1.42% (active)
17,CCn1c2ccccc2c2cc(NC(=O)CSc3nnc(-c4ccccc4)n3-c3ccc(C)cc3)ccc21,-1.2%
18,O=C(NCc1cccs1)C1CCN(S(=O)(=O)c2ccccc2[N+](=O)[O-])CC1,-1.16%
19,CC(C)(C)OC(=O)NCCc1ccccc1/C=C/S(=O)(=O)NCc1ccc(F)cc1,-0.76%
20,O=C(CNC(=O)c1ccccc1)OC(C(=O)Nc1cc([N+](=O)[O-])ccc1F)c1ccccc1 (stereo unspecified),-2.1%
21,N#C/C(=C/c1ccc(Cl)cc1)NC(=O)c1ccccc1,-1.06%
22,OCCC1CN(Cc2cnc(-c3ccccc3)s2)CCN1CCc1ccccc1 (stereo unspecified),-1.41%
23,Cc1ccc(S(=O)(=O)C(C#N)c2nc3ccccc3nc2N2CCCC2)cc1C (stereo unspecified),-0.41%

row,SMILES,activation
1,COCC(=O)N[C@@H]1C[C@@H]2O[C@@H](CO)CC[C@@H]2O[C@@H]1CCc1ccc(-c2ccccc2)cc1,-1.17%
2,Cc1cc(=O)[nH]c(SCC(=O)Nc2ccc(F)cc2F)n1,-1.31%
3,COCCNS(=O)(=O)c1cc(Br)ccc1OC,-1.56%
4,O=C(C1CCCN1S(=O)(=O)c1ccccc1)N1CCc2ccccc2C1 (stereo unspecified),-1.12%
5,COC(=O)[C@H](C(C)C)N(CCc1cn(Cc2ccccc2)nn1)S(=O)(=O)c1ccc(F)cc1Br,-1.33%
6,Clc1ccc(-n2c(COc3ccccc3)nnc2SCc2nc3ccccc3[nH]2)cc1,-1.69%
7,Cc1ccc(NC(=O)C2(N3CCC3=O)CCCCC2)cc1,-0.98%
8,COC(=O)CCc1sc(Nc2ccc(Br)cc2)nc1-c1ccc(OC)cc1,-1.64%
9,Cc1ccccc1OCc1nnc(SCC(=O)N2c3ccccc3Sc3ccc(Cl)cc32)o1,-1.28%
10,CC1(C)N=C(N)NC(Nc2ccc(Cl)cc2)=N1,-1.4%
11,COC(=O)C(NC(C)=O)(Nc1nc2c(s1)CCCC2)C(F)(F)F (stereo unspecified),-0.86%
12,CN(C)[C@H]1CCN(c2cccc3c2S(=O)(=O)N2CC[C@H](C2)O3)C1,-0.74%
13,CC(c1c[nH]c2ccccc12)c1c(-c2ccccc2)n(C)c2ccccc12 (stereo unspecified),-0.45%
14,O=C(COc1ccccc1Cl)Nc1ccccc1C(=O)NC1CC1,-0.61%
15,CC1=NN(/C(=N\c2nnc(C)s2)Nc2ccccc2)[C@H](c2ccc(C)cc2)S1,-1.96%
16,COc1ccccc1-c1nnc(NC(=O)c2cccc(N3C(=O)CCC3=O)c2)o1,1.57% (active)
17,CCOc1ccc(NC(=O)c2ccc(NC(=O)COC(=O)c3ccc(NC(=O)CC#N)cc3)cc2)cc1,0.93% (active)
18,CCS(=O)(=O)c1cc([N+](=O)[O-])c(Sc2ccccc2N)s1,0.94% (active)
19,COc1cccc(NC(=O)Nc2ccc(F)cc2)c1,1.74% (active)
20,Cc1ccc(-c2nc3ccccc3[nH]2)cc1N,2.5% (active)
21,CC(=O)O[C@@]1(C(C)=O)CCC2[C@H]3C=C(C)C4=CC(=O)CC[C@@]4(C)C3CC[C@]21C (stereo partly specified),-1.19%
22,Cc1cc(NS(=O)(=O)c2ccc(NC(=O)CSc3nnc(-c4ccc(C(C)(C)C)cc4)n3Cc3ccco3)cc2)nc(C)n1,-1.29%
23,Nn1c(SCC(=O)Nc2nccs2)nncc1=O,-2.06%

row,SMILES,activation
1,CN(Cc1ccccc1)C(=O)COC(=O)/C=C/c1ccc2c(c1)OCO2,-0.82%
2,COC(=O)[C@]1(C#N)CC(=O)N(CC2CCCCC2)[C@@H]1c1ccccc1,0.53%
3,CCOC(=O)N1CCN(C(=O)C[C@H]2C[C@@]3(C(=O)OC)C(=C[C@H](C(C)(C)C)O[C@@H]3C)N(Cc3ccc(Cl)cc3Cl)C2=O)CC1,-1.86%
4,COc1ccc2c(c1)CN1CN(CCc3ccccc3)S(=O)(=O)CC21 (stereo unspecified),-0.04%
5,CC(=O)NC(c1cccc(F)c1)c1nc(-c2cccc(F)c2)cs1 (stereo unspecified),-0.87%
6,CCCCn1nc(C(=O)Nc2cccc(C(=O)NC3CC3)c2)c2ccccc2c1=O,-1.7%
7,CC(=O)Nc1nc2ncccn2c1-c1ccc(C(F)(F)F)cc1,-0.67%
8,COc1ccc(Nc2nc(-c3ccccc3)cs2)cc1,4.09% (active)
9,N#Cc1c(NC(=O)C2CCCO2)sc2c1CCCCC2 (stereo unspecified),2.81% (active)
10,O=[N+]([O-])c1ccc2oc(-c3cccc(O)c3)nc2c1,3.74% (active)
11,COc1ccc(S(=O)(=O)N2CCOCC2)cc1C(=O)NC1CCCCC1,-1.6%
12,CC(C)N1CCCCC(NC(=O)C(C)(C)C)C1=O (stereo unspecified),-1.27%
13,COc1cccc(CNC(=O)CNS(=O)(=O)c2ccc3nc(C)sc3c2)c1OC,-1.81%
14,COc1ccc(C(=O)OCCN(C)C2CN(Cc3cn(Cc4cccc(C)c4)nn3)S(=O)(=O)C2)cc1OC (stereo unspecified),-0.78%
15,Cc1cc(N=Nc2ccc3ccccc3c2)ccc1O,1.92% (active)
16,CN1[C@H](Cc2ccccc2)COc2cccc(N3CCSCC3)c2S1(=O)=O,-0.12%
17,Cc1cccc(Nc2nc(-c3ccccc3)cs2)n1,2.9% (active)
18,COc1ccc(Nc2ccc3ccccc3c2)cc1,2.46% (active)
19,CCC1C(=O)c2ccccc2N(C)C1=O (stereo unspecified),-0.91%
20,CCOc1ccc(-n2c(SCC(=O)Nc3cc(C)c(NC(=O)c4ccccc4)cc3OC)nnc2-c2cccc(Cl)c2)cc1,-1.5%
21,COc1cccc(/C=C/C(=O)Nc2ccc3c(c2)OCCO3)c1,-0.84%
22,O=C(NCCc1ccc(C(F)(F)F)cc1)c1ccc2c(c1)OCO2,-1.42%
23,CN(C)CCNC(=O)c1ccc(Cl)c2cc3ccccc3nc12,2.74% (active)

row,SMILES,activation
1,CC(=O)Nc1ccc(OC[C@@H](O)CN2CCC(C(O)(c3ccccc3)c3ccccc3)CC2)cc1,-0.46%
2,COc1ccc(Br)cc1CN1CCN(C(=O)c2cccc(OC)c2OC)CC1,-0.37%
3,CCOC(=O)c1ccn(S(=O)(=O)c2ccc(C)cc2)c1-c1ccccc1,-1.27%
4,O=C(Nc1ccc2ccccc2c1)Nc1ccc2snnc2c1,-0.89%
5,Cc1nn(CCOc2ccccc2)c(=O)n1-c1ccccc1F,1.79% (active)
6,Cc1ccc(OCc2nnc(SC/C=C/c3ccccc3)n2Cc2ccco2)cc1,-1.7%
7,CC1CCN(c2ccc(C(=O)O)cc2NS(=O)(=O)c2ccc(Br)s2)CC1,-1.7%
8,Brc1ccc(-c2noc(-c3ccccc3)n2)o1,1.12% (active)
9,COc1cccc(C(=O)OCc2cc(=O)oc3c(C)c(C)ccc23)c1OC,1.06% (active)
10,CN(CCc1ccccc1)c1ccc([N+](=O)[O-])cn1,-0.22%
11,COc1ccc(N(CC(=O)N/N=C/c2cccs2)S(=O)(=O)c2ccc(OC)c(OC)c2)cc1,-1.66%
12,COc1ccc(C(=O)OCC(=O)NCC2CCCO2)cc1[N+](=O)[O-] (stereo unspecified),-1.82%
13,CC(C)Oc1ccc(C(=O)NCC(=O)Nc2ccc3c(c2)CCC3)cc1,-0.37%
14,C/C(=C\c1ccco1)CN1CCC(N2CCC(C(=O)N3CCOCC3)CC2)CC1,1.16% (active)
15,CC(c1ccc(N)cc1)c1cn(C)c2ccccc12 (stereo unspecified),-1.36%
16,Cc1ccccc1NC(=O)C1CCN(c2ncccn2)CC1,0.24%
17,O=S1(=O)c2ccc(N3CCN(Cc4ccccc4F)CC3)cc2Oc2ccccc2CN1Cc1cn(Cc2ccc(Cl)cc2)nn1,-1.5%
18,O=C(c1ccncc1)N1CC[C@H]2[C@H](CCCN2Cc2ccc(F)cc2)C1,-0.89%
19,COC(=O)Cc1cc(=O)oc2c(C)c(O)ccc12,-1%
20,CCOC(=O)CSc1nc(C)cc2c1C(=O)OC2,1.04% (active)
21,COC(=O)C1CN(CCc2ccccc2)CCS(=O)(=O)N1Cc1ccc(F)cc1 (stereo unspecified),-0.95%
22,C[C@H]1CCC/C=C/C(=O)c2c(O)cc(O)cc2CC(=O)O1,-1.77%
